S1P2 agonist: activates the human S1P2 receptor. activation, % at 4.5 µM. S1P2-expressing cell line, agonist reporter read-out. actives 0.46% (n = 97,000). O95136; in the data active = activation above about 16%;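 note: 0% = vehicle low control and 100% = maximal reference agonist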
Target sequence (O95136 whole entry, looked up): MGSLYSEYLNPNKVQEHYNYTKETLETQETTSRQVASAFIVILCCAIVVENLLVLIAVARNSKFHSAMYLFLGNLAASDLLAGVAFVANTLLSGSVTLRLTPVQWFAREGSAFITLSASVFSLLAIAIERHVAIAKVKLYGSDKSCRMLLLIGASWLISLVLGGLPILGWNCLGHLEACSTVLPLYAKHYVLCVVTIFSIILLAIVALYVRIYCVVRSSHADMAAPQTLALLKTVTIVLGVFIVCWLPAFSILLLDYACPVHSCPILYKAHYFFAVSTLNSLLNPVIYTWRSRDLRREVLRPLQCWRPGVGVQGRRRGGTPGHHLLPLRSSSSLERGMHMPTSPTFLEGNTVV
S1P2 blocker: S1P2 (human) receptor antagonism; inhibition, % at 5 µM; actives 0.21% (n = 97,000); O95136; AID 736; cell-based S1P2 antagonist assay, inhibition at 5 uM; in the data active = inhibition above about 45%;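 note: CRE beta-lactamase reporter cells expressing human S1P2 stimulated with S1P; 0% = agonist at EC80 alone and 100% = agonist plus reference antagonist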
GALR2 blocker: GALR2 (human) receptor antagonism; O43603; GALR2-expressing cells, antagonist mode; inhibition, % at 4 µM; actives 0.39% (n = 140,000); in the data active = inhibition above about 27%;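 note: cells stimulated with galanin 1-16 at roughly its EC80; 0% = agonist challenge control and 100% = basal control without agonist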
Phagocytosis inh: macrophage phagocytosis inhibition; J774A.1 macrophage IgG-bead phagocytosis, imaging; inhibition, % at 5 µM; actives 0.07% (n = 110,000); AID 1029;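 active = inhibition above the mean of the plate negative controls plus 5 SD, cut at about 13% in these data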;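 note: phagocytic index as fraction of beads internalized from green versus red external bead signal; plate controls were DMSO negative control for no effect and cytochalasin-D positive control for full effect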
GALR2 ag: GALR2 (human) receptor agonism. actives 0.48% (n = 140,000). AID 803. GALR2-expressing cells, agonist activation read-out. O43603. activation, % (test concentration not listed); in the data active = activation above about 5%, passing the limit was not always enough;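 note: 0% = vehicle buffer wells and 100% = reference agonist at full effect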
An asterisk follows results filed as active; / = not tested or not shown; [ ] = remark or other dose. Most compounds without a hit are left out; they make up all but 1.3% or so of the library.

SMILES	S1P2 agonist	S1P2 blocker	GALR2 blocker	Phagocytosis inh	GALR2 ag
CS(=O)(=O)c1nc(-c2ccccc2)cc(C(F)(F)F)n1	/	/	53.7*	/	4.5
O=C(N/N=C/c1ccc(O)cc1)c1[nH]c2ccc(Br)cc2c1-c1ccccc1	/	/	18.8	-6.8	4.7
CCn1c(=O)cc(SCC(=O)Nc2cc(OC)c(OC)c(OC)c2)c2ccccc21	20.0*	-48.3	-1.5	0.8	-0.7
CCn1nc(C(=O)OC(C(=O)c2c[nH]c3ccccc23)c2ccccc2)c2ccccc2c1=O (configuration not stated)	4.7	-54.8	-14.0	0.5	2.5
CCOC(=O)c1sc2nccc(N(C)C)c2c1N=CNOCc1c(F)cccc1Cl	32.9*	-15.9	-16.3	-0.7	0.1
CC1(C)CC(=O)C(C=Nc2ccc3cn[nH]c3c2)=C(O)C1	-1.5	-5.7	31.4*	-0.9	-0.4
COc1ccc(C2CC(c3cccs3)=NN2C(=O)c2ccc(Br)o2)cc1 (configuration not stated)	/	/	-4.1	0.3	0.6
O=C(NC1CCCC1)c1noc2c1CCCCC2	-7.2	1.4	-1.3	-0.9	-2.4
C=CCSc1nc2ccccc2n1C(=O)/C=C/c1cc(OC)c(OC)c(OC)c1	-6.0	54.1*	6.8	/	1.4
COc1cc(C(=O)O/N=C2/C=C(C)C(=O)C=C2C)cc(OC)c1OC	/	/	-4.4	-1.2	1.1
CC(C)CN(C(=O)c1cc2ccccc2o1)c1c(N)n(CC(C)C)c(=O)[nH]c1=O	/	/	4.9	-6.7	-0.5
CCOC(=O)c1cc(CC)sc1NC(=O)c1cc(OC)c(OC)c(OC)c1	16.2*	-69.5	-6.2	-0.2	-0.9
COc1cc2c(cc1OC)-c1cc(OCc3cccnc3)nc(=O)n1CC2	23.4*	-35.8	1.6	1.1	-0.8
CCn1c2ccccc2c2nc3cc(OC)c(OC)cc3nc21	23.1*	-37.5	-5.5	-0.8	1.3
CCCNC(=O)c1c(N)n(-c2cc(OC)cc(OC)c2)c2nc3ccccc3nc12	/	/	-8.6	2.4	13.9*
O=S(=O)(N/N=C\c1cn(-c2ccccc2)nc1-c1ccccc1)c1ccccc1	-8.8	15.5	1.9	/	-1.5
NNC(=O)c1cccc(O)c1	/	/	3.0	-2.9	-1.6
CCC(=O)N(CCCN(C)C)c1nc(-c2cc(OC)ccc2OC)cs1	-4.5	2.9	6.5	-0.3	-0.8
COc1cc2c(cc1OC)-c1cc(NC3CCCCCC3)nc(=O)n1CC2	42.1*	-43.9	-10.7	-0.3	-0.6
CCOc1cc2c(C#N)c(N3CCNCC3)nc(N)c2c(N)n1	19.8*	-57.2	3.1	0.3	-2.6
O=C(Nc1ccc(S(=O)(=O)N2CCCCC2)cc1)c1ccc(CN2CCc3ccccc3C2)cc1	-3.9	52.2*	18.9	/	-0.8
COc1ccccc1C1CN(c2ccc(F)cc2F)N=C1c1cccs1 (configuration not stated)	17.5*	-33.4	-12.6	1.0	37.1*
CC(=O)Nc1ccc(NC(=O)/C(Cl)=C/c2ccccc2)cc1	35.3*	5.6	2.4	1.5	-0.3
CCOC(=O)c1[nH]c2ccc(F)cc2c1NC(=O)c1cc(OC)c(OC)c(OC)c1	17.6*	-33.5	6.2	-0.4	-1.1
COc1ccc2[nH]c(=O)c(CN(CCCN(C)C)C(=O)Nc3ccccc3)cc2c1	-3.2	13.0	-0.9	-0.3	-0.5
SMILES	S1P2 agonist	S1P2 blocker	GALR2 blocker	Phagocytosis inh	GALR2 ag
Cc1nn(C)c(C)c1S(=O)(=O)N(CC(=O)NCc1cccs1)c1ccc(C(C)C)cc1	/	/	-7.8	/	0.0
Cc1ccc(C)c(NC(=S)NC(NC(=O)N(C)C)C(Cl)(Cl)Cl)c1 (configuration not stated)	-6.1	10.1	7.0	-0.5	-2.7
COc1cc(/C=N/NC(=O)CNc2n[nH]c(=O)[nH]c2=O)ccc1O	/	/	0.3	-3.9	0.3
C=CCNc1nc2c(c(=O)[nH]c(=O)n2C)n1Cc1cccc(C)c1	-4.1	10.9	-6.8	/	-0.6
COc1cc(S(=O)(=O)N2CCN=C2c2ccccc2)ccc1F	26.6*	2.4	2.4	-0.7	-2.2
COc1cc2nc(SCc3ccc(C(F)(F)F)cc3)n(Cc3cccs3)c(=N)c2cc1OC	16.2*	10.3	1.8	-1.0	-1.5
COc1ccc(N=c2oc3cc(O)ccc3cc2C(=O)NCC2CCCO2)c(OC)c1 (configuration not stated)	36.9*	-81.3	-53.1	-0.7	68.1*
CCOC(=O)c1cc2ccc(OC)c(OC)c2c(=O)s1	109.2*	-17.3	-9.5	-0.5	-1.5
CCOC(=O)N1CCC(=NNC(=O)c2ccccc2F)CC1	/	/	-6.1	-9.8	-1.2
CCSc1ccc(-c2nn(-c3ccccc3)cc2/C=C(/C#N)C(=O)NCCCOC)cc1	/	/	0.4	-10.5	5.9*
O=[N+]([O-])c1ccc(N/N=C/c2cn(-c3ccccc3)nc2-c2ccccc2)cc1	-5.6	67.5*	-2.8	/	0.1
COc1ccc(/C=C/C(=O)c2cc(F)ccc2OC(=O)c2ccccc2)cc1OC	-3.3	-3.8	12.8	/	5.5*
Cc1ccc(CNC(=O)c2ccc(N3CCCC3=O)cc2)cc1	-2.4	6.0	7.3	-4.2	-1.7
CCCCn1c(CNC(=O)C23CC4CC(CC(C4)C2)C3)nnc1SC(C)CC (configuration not stated)	/	/	-7.7	-8.1	-1.2
COc1ccc(N=C2S/C(=C\c3ccc(N4CCOCC4)o3)C(=O)N2CCc2c[nH]c3ccccc23)cc1	-4.2	47.7*	15.3	/	1.5
CCOc1ccc(N=c2oc3cc(O)ccc3cc2C(=O)NCC2CCCO2)cc1 (configuration not stated)	0.7	-14.2	-0.4	0.8	6.9
COc1ccc(C(=O)OCCNC(=O)c2c(Cl)nc3ccccn23)cc1	21.5*	-28.2	-7.3	-0.8	-0.7
Cc1cc(C(=O)O)ccc1-n1c(C)ccc1C	25.4*	10.3	-0.1	/	-2.0
COCCNc1nnc(SCC(=O)c2c[nH]c3ccccc23)s1	/	/	3.7	/	-0.2
CC(C)(C)NC(=O)/C(=C\C=C\c1ccccc1)NC(=O)c1ccc([N+](=O)[O-])cc1	/	/	1.8	-10.1	1.0
COc1ccc(Cn2c(-c3ccc(OC)cc3)nc3c(c(=O)c4ccccc4n3C)c2=O)cc1	/	/	3.3	-6.5	0.7
CC(C)CC(=O)NNC(=O)C(C)C	/	/	-1.0	-17.2	-0.2
Cc1nc(N2CCN(Cc3nc4ccccc4[nH]3)CC2)c2oc3ccccc3c2n1	1.9	-27.2	24.2	0.2	-3.1
C=CCn1c(=N)c(C(=O)NCCCOC)cc2c(=O)n3cc(C)ccc3nc21	18.9*	-38.1	-14.0	0.5	16.5*
COc1ccccc1C1CC(c2cccs2)=Nc2ccccc2S1 (configuration not stated)	-1.9	2.3	7.9	-1.0	4.9
SMILES	S1P2 agonist	S1P2 blocker	GALR2 blocker	Phagocytosis inh	GALR2 ag
CCOCCCNc1nc(=S)[nH]c2cc(OC)c(OC)cc12	448.9*	27.2	3.8	-3.2	-1.5
O=C(CCC(=O)N1CCc2ccccc21)Nc1ccccc1	57.6*	9.8	6.4	-1.2	-2.1
COC(=O)c1cc(C(=O)Nc2nnc(C3CC3)s2)cc([N+](=O)[O-])c1	/	/	-1.4	-2.6	0.2
O=C(CSc1nc2ccccc2s1)N1c2ccccc2Sc2ccc(Cl)cc21	-1.1	0.4	1.4	4.8	-1.6
C=CCn1c(=N)c(C(=O)NCCCOC)cc2c(=O)n3ccccc3nc21	29.9*	-32.6	-2.9	-0.8	22.5*
CCC(=O)c1cc2c(C)cc(=O)oc2c(C)c1O	119.1*	-17.4	3.2	0.4	0.1
CN(C)CCNC(=O)/C(=C/c1ccc(-c2cccc(Cl)c2)o1)NC(=O)c1ccccc1	/	/	-0.6	-6.1	1.3

Compound activity as filed in PubChem BioAssay.
